# Test results reported in PubChem BioAssay (Tox21).
# Several values for one entry are separate records, joined by “and”; a condition that tells them apart may be missing. Equal entries are not always repeated. Inconclusive results are not listed. Entries that show only a call come without a potency. Where a structure was tested more than once in an assay, its records may differ in their call. Activity calls are given as the source filed them. Calls come from the whole dose curve.
# Molecular target: Muscarinic acetylcholine receptor M1 (Homo sapiens) (UniProt P11229)
# Test: Cholinergic receptor muscarinic 1 (CHRM1) small molecule antagonists, cell-based qHTS assay (AID 1963588); note: nearly all actives have a fitted effect of over 40% in size
# Details: CHRM1-CHO antagonist mode, calcium flux fluorescence; series mostly up to 61.5 µM; activity, negative = inhibition: at the top concentration
# From the text: National Center for Advancing Translational Sciences [NCATS]
# Division of Preclinical Innovation [DPI]
# U.S. Environmental Protection Agency [EPA]
# National Institutes of Environmental Health Sciences [NIEHS]
# National Toxicology Program [NTP]
# U.S. Food and Drug Administration [FDA]
# The CHRM1 is a muscarinic receptor. This receptor plays a crucial role in learning and memory processes and has long been identified as a promising therapeutic target for the improvement of cognitive decline in Alzheimer's disease (AD). The CHRM1-CHO cell line stably expressing human muscarinic acetylcholine receptor M1 (CHRM1) can be used for screening agonists and antagonists of interactions between CHRM1 and its ligands. The CHRM1-CHO Calcium Flux Assay is a homogeneous fluorescence-based assay for detecting the intracellular calcium level using FDSS kinetic plate reader system.
# Tox21 Assay Protocol Summary:
# CHRM1-CHO cells were dispensed at 1000 cells/3uL/well in 1536-well black-clear bottom plates using a Multidrop Dispenser. After the assay plates were incubated at a 37 C/5% CO2 incubator for 18 h, 3 uL of Dye Loading Buffer was transferred to the assay plate by a Flying Reagent Dispenser. The assay plates were incubated at 37 C for 1h. For antagonist mode, 23 nL of compounds dissolved in DMSO, positive controls or DMSO only was transferred to the assay plate by a pin tool. After 5 min incubation at room temperature, 1.5 uL of acetylcholine at 50nM was added to each well. The fluorescence intensity in the plates was measured using FDSS 7000EX kinetic plate reader for 3 min at 1 sec intervals. Each test compound was measured at 15 concentrations in three independent runs.
# Potency is the fitted concentration of half-maximal effect.
# Chain of Muscarinic acetylcholine receptor M1 (Homo sapiens) (P11229 whole entry, looked up): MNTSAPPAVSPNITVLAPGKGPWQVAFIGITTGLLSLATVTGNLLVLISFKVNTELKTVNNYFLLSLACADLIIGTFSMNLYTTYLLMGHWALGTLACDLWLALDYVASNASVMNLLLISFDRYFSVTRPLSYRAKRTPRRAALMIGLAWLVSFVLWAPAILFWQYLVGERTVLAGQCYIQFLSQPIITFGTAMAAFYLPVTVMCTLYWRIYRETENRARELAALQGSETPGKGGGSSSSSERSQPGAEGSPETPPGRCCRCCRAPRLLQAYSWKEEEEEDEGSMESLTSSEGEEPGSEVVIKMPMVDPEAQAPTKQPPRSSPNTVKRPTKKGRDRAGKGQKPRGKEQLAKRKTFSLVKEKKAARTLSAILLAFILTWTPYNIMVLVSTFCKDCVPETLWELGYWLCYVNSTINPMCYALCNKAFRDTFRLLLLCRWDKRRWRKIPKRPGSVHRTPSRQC
Structure (SMILES),"activity, negative = inhibition",Potency
O=C(NCO)NCO,-2.85% (inactive),
C1CN2CCN1CC2,,inactive
Nc1ccc(Cl)cc1N,,inactive
CCCN(CCC)N=O,21.6% (inactive),
ClCC(Cl)(Cl)Cl,21.6% (inactive),
O=C(O)C(Cl)Cl,,inactive
CCCCC(CC)CO[N+](=O)[O-] (stereo not given),3.21% (inactive),
CN(C)N,-0.255% (inactive),
CCCCC(CC)COC(=O)c1ccc(C(=O)OCC(CC)CCCC)c(C(=O)OCC(CC)CCCC)c1 (stereo not given),,inactive
OC(Cc1ccccc1Cl)(Cn1cncn1)C1(Cl)CC1 (stereo not given),-0.751% (inactive),
CCOC(=O)CC(SP(=S)(OC)OC)C(=O)OCC (stereo not given),,inactive
CC(C)(O)C(=O)Nc1ccc([N+](=O)[O-])c(C(F)(F)F)c1,,inactive
CCOC(=O)N(C)N=O,15.9% (inactive),
ClC1=C(Cl)[C@]2(Cl)[C@@H]3[C@@H](Cl)[C@H](Cl)C[C@@H]3[C@@]1(Cl)C2(Cl)Cl,-16% (inactive),
COc1ccc(C=O)cc1OC,,inactive
Clc1ccc(C(c2ccc(Cl)cc2)C(Cl)Cl)cc1,,135 nM (active)
O=C(Cl)C(Cl)Cl,19.7% (inactive),
CC(C)c1ccc(NC(=O)N(C)C)cc1,-7.03% (inactive),
CC(C)(OOC(C)(C)c1ccccc1)c1ccccc1,,inactive
CCC(=O)C(CC(C)N(C)C)(c1ccccc1)c1ccccc1 (stereo not given),,inactive and 10.1 µM (active)

Structure (SMILES),"activity, negative = inhibition",Potency
COP(=S)(OC)Oc1ccc(S(=O)(=O)N(C)C)cc1,,inactive
CCc1cccc(CC)c1N(COC)C(=O)CCl,,inactive
CCCCOC(=O)CCC(=O)OCCCC,-14.5% (inactive),
CCCC1COC(Cn2cncn2)(c2ccc(Cl)cc2Cl)O1 (stereo not given),,inactive
COc1ccc2c3c1O[C@H]1[C@H](O)CC[C@H]4[C@@H](C2)N(C)CC[C@@]341,-5.62% (inactive),
CCC[CH2][Sn]([Cl])([Cl])[CH2]CCC,,inactive
CCCCCCC1CCOC1=O (stereo not given),3.98% (inactive),
Nc1ccc(-c2ccc(N)c(N)c2)cc1N,,inactive
CCOC(=O)c1ccccc1S(=O)(=O)NC(=O)Nc1nc(Cl)cc(OC)n1,-2.03% (inactive),
O=C(O)COc1ccc(Cl)cc1Cl,,inactive
CCC/C=N/O,,inactive
COP(=S)(OC)SCN1C(=O)c2ccccc2C1=O,,inactive
N#Cc1ccncc1,22.9% (inactive),
O=C(O)c1nc(Cl)ccc1Cl,,inactive
Nc1cccnc1,,inactive
O=S(=O)(c1ccccc1)c1ccccc1,0.161% (inactive),
CCCCCc1cc(O)cc(O)c1,,inactive
CC(C)(C)C(=O)CCl,17.5% (inactive),
CCCCCCOC(=O)c1ccccc1C(=O)OCCCCCC,,inactive
C1CS1,-22.4% (inactive),
